Gal4-VP16 FLuc: VP16 counterscreen qHTS for inhibitors of ROR gamma transcriptional activity. Drosophila S2 Gal4-VP16 UAS-luciferase, luminescence, 20 h. actives 3.5% (n = 310,000). AID 2546, 2010. Potency, µM (top dose mostly 53.6 µM), inactives show at the highest dose activity, negative = inhibition, hits mostly inhibitors;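 note: Gal4-VP16 expression switched on by copper sulfate through the metallothionein promoter; nearly all actives have a fitted effect of over 50% in size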
DT40 TDP1 CPT: qHTS for Inhibitors of human tyrosyl-DNA phosphodiesterase 1 (TDP1): qHTS in cells in presence of CPT; chicken DT40 Tdp1-/-;hTDP1 cells + 20 nM CPT, ATP luminescence, 48 h; Potency, µM (highest dose often 46.2 µM), for the others: top-dose activity change, negative = growth inhibition, actives largely listed as inhibitors; actives 12% (n = 420,000); AID 686979, 2013; note: nearly all actives have a fitted effect of over 55% in size
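Cell growth measured by CellTiter-Glo luminescence after a minimum 48 h, 37 C compound exposure with 20 nM CPT in Tdp1-knockout DT40 cells stably expressing hTDP1, seeded 400/well; qHTS titration format.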
TDP1 cell noCPT: qHTS for Inhibitors of human tyrosyl-DNA phosphodiesterase 1 (TDP1): qHTS in cells in absence of CPT; DT40 Tdp1-/- hTDP1 cells, no CPT, ATP luminescence, 48 h; Potency, µM (top dose mostly 46.2 µM), for the others: top-dose activity change, negative = growth inhibition, hits mostly inhibitors; actives 15% (n = 420,000); note: nearly all actives have a fitted effect of over 55% in size
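A cellular qHTS used chicken DT40 cells lacking endogenous Tdp1 but carrying stably transfected human TDP1. Compounds were applied without camptothecin, and cell growth kinetics were judged by ATP-dependent luminescence after ≥48 hr.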
TDP1 inh: qHTS Assay for Inhibitors of Tyrosyl-DNA Phosphodiesterase (TDP1) | Tyrosyl-DNA phosphodiesterase 1 (Homo sapiens), Q9NUW8 | recombinant TDP1, AlphaScreen DNA substrate cleavage | Potency, µM (doses to about 130 µM), without a hit: at the top dose activity change, negative = inhibition, actives largely listed as inhibitors | actives 0.28% (n = 350,000); note: nearly all actives have a fitted effect of over 40% in size
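Steps: enzyme plus compound, 15 min RT; add biotin/phosphotyrosine-FITC oligonucleotide (15 nM final), react 5 min; add donor/acceptor beads (10 ug/ml final), 10 min; read AlphaScreen. Tdp1 at 1 nM final.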
RORgamma inh: qHTS for inhibitors of ROR gamma transcriptional activity | AID 2551, 2010 | Drosophila S2 Gal4-RORgamma UAS-luciferase reporter, 20 h | actives 5.4% (n = 310,000) | Potency, µM (series often up to 53.6 µM), for the others: at the top dose activity change, negative = inhibition, actives largely listed as inhibitors; note: nearly all actives have a fitted effect of over 60% in size
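Schneider cells (Drosophila), stable Gal4 DBD–ROR gamma + UAS-luc; 1 hr cmpd preincubation; Cu2+ induction 700 uM final; 20 hr ambient; luminescence.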
An asterisk follows results filed as active; [ ] = dose if it differs, or a comment. Shown are actives, neighbours in structure and some others; about 19% of the full set was active somewhere. Calls come from the whole dose curve; as a rule, active = well fitted curve in the direction sought with a large enough effect; inconclusive = small, poorly fitted or top-dose-only effect, or another doubt; inactive = no such curve, though single readings can be large; an effect the other way counts as inactive or inconclusive. % is set by controls: 0 for no effect and ±100 for the full control effect; potency is the fitted concentration of half-maximal effect.

How did Cc1cccc2cc(CN(CCCO)C(=O)Nc3ccc(Cl)cc3)c(=O)[nH]c12 do in these assays?
Gal4-VP16 FLuc: -5.8%; DT40 TDP1 CPT: inconclusive; TDP1 cell noCPT: 20.6µM*; TDP1 inh: 3.7%; RORgamma inh: 31.7%

How did COC(=O)c1ccccc1NC(=O)CNc1cc(OC)c(OC)cc1C do in these assays?
Gal4-VP16 FLuc: inconclusive; DT40 TDP1 CPT: inconclusive; TDP1 cell noCPT: 18.4µM*; TDP1 inh: 2.6%; RORgamma inh: 0.0%

Results for COc1ccc(S(=O)(=O)Nc2cc3c(C(C)=O)c(C)oc3c3ccccc23)cc1 ?
Gal4-VP16 FLuc: 4.8%; DT40 TDP1 CPT: 0.651µM*; TDP1 cell noCPT: 0.651µM*; TDP1 inh: 3.9%; RORgamma inh: -32.9%

Results for C=CCn1c(SCC(=O)NC(C)(C)C)nnc1-c1ccccc1O ?
Gal4-VP16 FLuc: -7.9%; DT40 TDP1 CPT: -0.3%; TDP1 cell noCPT: -4.6%; TDP1 inh: 7.0%; RORgamma inh: -15.4%

Results for Cc1oc2ccc(O)c(CN3CCOCC3)c2c1C(=O)Nc1ccc(C(C)C)cc1 ?
DT40 TDP1 CPT: 16.4µM*; TDP1 cell noCPT: 16.4µM*; TDP1 inh: 3.7%

What do the screens show for `Cc1cccc(C)c1NC(=O)CN(C)C(=O)Cn1c(=O)cnc2ccccc21`?
Gal4-VP16 FLuc: 2.4%; DT40 TDP1 CPT: -22.6%; TDP1 cell noCPT: 12.9%; TDP1 inh: 0.0%; RORgamma inh: 11.4%

Results for COc1ccc(-n2nc([N+](=O)[O-])c(=NCCc3ccc(OC)c(OC)c3)n2O)cc1 ?
Gal4-VP16 FLuc: -8.5%; DT40 TDP1 CPT: 14.6µM*; TDP1 cell noCPT: 20.6µM*; TDP1 inh: 5.7%; RORgamma inh: 4.5%[10 µM]

How did O=C(NCCNc1nccc(C(F)(F)F)n1)c1cccc(C(F)(F)F)c1 do in these assays?
Gal4-VP16 FLuc: -9.3%; DT40 TDP1 CPT: -8.9%; TDP1 cell noCPT: -25.1%; TDP1 inh: 5.0%; RORgamma inh: 42.4%

How did COc1ccc(-c2[nH]ncc2CN(C)Cc2cccnc2)c(OC)c1 do in these assays?
Gal4-VP16 FLuc: -6.1%; DT40 TDP1 CPT: -4.0%; TDP1 cell noCPT: 0.0%; TDP1 inh: 2.7%; RORgamma inh: 0.9%

Results for Cc1cccc(NC(=O)CSc2nc3ccc(NC(=O)c4ccccc4)cc3s2)c1 ?
DT40 TDP1 CPT: 8.2µM*; TDP1 cell noCPT: 6.51µM*; TDP1 inh: 6.8%

What do the screens show for `Cc1ccccc1C(=O)c1cccn1CC(=O)NCCC1=CCCCC1`?
Gal4-VP16 FLuc: -14.1%; DT40 TDP1 CPT: -14.9%; TDP1 cell noCPT: -0.8%; TDP1 inh: 1.2%; RORgamma inh: 6.5%

How did COc1cc(OC)cc(C(=O)Nc2nc(CC(=O)NCc3ccc(F)cc3)cs2)c1 do in these assays?
DT40 TDP1 CPT: 11.6µM*; TDP1 cell noCPT: 8.2µM*; TDP1 inh: 1.1%

What do the screens show for `CCn1c2ccccc2c2cc(C3C(C#N)=C(N)Oc4n[nH]c(COC)c43)ccc21` (configuration not stated)?
Gal4-VP16 FLuc: inconclusive; DT40 TDP1 CPT: inconclusive; TDP1 cell noCPT: 25.9µM*; TDP1 inh: 9.8%; RORgamma inh: inconclusive

How did O=C(CCS(=O)(=O)c1ccc(Cl)cc1)N1CCN(c2ccccc2F)CC1 do in these assays?
Gal4-VP16 FLuc: -3.1%; DT40 TDP1 CPT: -28.5%; TDP1 cell noCPT: -17.6%; TDP1 inh: 1.0%; RORgamma inh: -1.7%

How did Cc1ccc(N=Nc2c(C)[nH]n(C(N)=S)c2=O)cc1C do in these assays?
Gal4-VP16 FLuc: 1.12µM*; DT40 TDP1 CPT: 1.84µM*; TDP1 cell noCPT: 1.64µM*; TDP1 inh: 0.0%; RORgamma inh: 0.224µM*

Screening data from PubChem.
